In ChEMBL document CHEMBL4513216, “Probing the Open Global Health Chemical Diversity Library for Multistage-Active Starting Points for Next-Generation Antimalarials” (ACS Infect Dis, 2020):
Out of some 65,000 compounds screened, about 2,100 (3.2%) showed an effect of 50% or more. The median lay at about -52%. This excerpt belongs to a sample that is enriched for strong results.

Each molecule was assayed on Plasmodium falciparum (assay: Screen against P. falciparum Asexual Blood Stage (ABS), at 5uM). Details: tested at 5 uM.
Type: functional, Dd2

SMILES	INHIBITION [%]
Cc1c(Cl)c(C(=O)NN2CCOCC2)nn1C	-48.6
N[C@H]1CN(S(=O)(=O)c2cccnc2)C[C@@H]1C1CC1	-59.9
NC1CCC(Nc2nccc(CCC(F)(F)F)n2)CC1 (stereo unspecified)	50.3
O=C(C1CCC2(CCN(c3nncs3)CC2)CO1)N1CCCC1 (stereo unspecified)	13.3
CCOC1COC2(CCN(c3ccccn3)CC2)C1 (stereo unspecified)	-0.961
CC(C)n1ncc2c1NC(=O)CC21C(=O)Nc2c(Br)cc(Cl)cc21 (stereo unspecified)	-72.6
CCN(CC)CC1CN(CCc2ccccc2)Cc2nccn2C1 (stereo unspecified)	58.7
c1ccc(-c2cc(CNCCCN3CCCCC3)c3nnnn3c2)cc1	65.4
O=C(c1ccccn1)N1CCC2(COc3ncccc3S(=O)(=O)N2)C1 (stereo unspecified)	-69.3
Cc1c(C(=O)NCC2CCS(=O)(=O)C2)cnn1-c1ccccc1 (stereo unspecified)	-29.9
Cc1nnc(CN2C[C@@H]3CC[C@H]2CN(C2Cc4ccccc4C2)C3)o1	38.4
COc1ccc(NCC2(O)CCNCC2)cc1OC	-115
CC(=O)N1CCN(CCNS(=O)(=O)c2cc(F)cc(F)c2)CC1	-113
O=C1NC(c2cccnc2)=NC12CCN(CCCc1ccccc1)CC2	-84.2
Cc1nc(-c2ccccc2)cc(C2CCNCC2)n1	57.8
CCNC(=O)[C@@H]1C[C@H](N)CN1Cc1ccc(-c2cc[nH]n2)o1	-81.2
O=C(NCC1CCCCC1)NC1CCCc2c1cnn2CCO (stereo unspecified)	-133
CC(C)CNC(=O)c1cccc(CN2CCc3c(ncn3C)C2)c1	-103
COCCOCC(=O)NC1CCN(c2ccccn2)CC1	-16.8
CC(O)CN(C(=O)NC1CC1)C(C)C (stereo unspecified)	-10.2
Cc1cc(C2CCCN(CCc3ccc4c(c3)CCO4)C2)n[nH]1 (stereo unspecified)	-25.4
Cc1nc(-c2c(C)noc2C)cc(C2CCN(CC(=O)N(C)C)CC2)n1	-74

SMILES	INHIBITION [%]
O[C@H]1CC[C@@H](Cc2cc(-c3ccccc3)on2)O[C@@H]1CNCC1CC1	39.2
O=C(Cc1ccccc1)NCCNCc1cccc(O)c1	6.4
COCC1c2nnn(C)c2CCN1C(=O)COc1ccccc1OC (stereo unspecified)	-85.8
CS(=O)(=O)CCC(=O)N1C[C@H]2CC[C@@H](C1)N(Cc1ccccc1)C2=O	-72.6
Cc1n[nH]c(C2CN(C(=O)c3ccco3)CCO2)n1 (stereo unspecified)	-132
Cc1cccc(C2(CNC(=O)C(C)S(C)(=O)=O)CCCC2)c1 (stereo unspecified)	-66
COCC(=O)N1CCCC(COc2ccccc2C)C1 (stereo unspecified)	-71
CCc1[nH]c2c(CNC(=O)[C@@H]3CCCN3C)cc(C)cc2c1C	60.4
CC(C)NC(=O)CCNC(=O)CCc1cc(Cl)cs1	-9.13
Cc1cc(NC(=O)CCn2nc(C)c3ccccc32)n(C(C)C)n1	-75.1
CN1CCC(c2cccc(Cc3ccc(C(F)(F)F)cc3)n2)CC1	52.5
c1nn(C2CCCCC2)cc1-c1cncn1CCCN1CCCCC1	62.1
Cc1ccccc1-c1noc(CN2CCC(N3CCNC3=O)CC2)n1	-80.6
Cc1n[nH]c(SCCNC2CCN(c3nc4ccccc4s3)CC2)n1	-196
CCCn1ccc(C(=O)Nc2ccc3c(c2)C(C)(C)C(=O)N3C)n1	-3.4
CCc1nc(CN2CCCC(NCc3cccc(C(N)=O)c3)C2)no1 (stereo unspecified)	-86.3
CC(=O)c1c(C)nn(CC(=O)Nc2ccc(F)cc2)c1C	-44.1
COc1ccc2c(c1)OCC(CNc1cc(N)nc(SC)n1)C2 (stereo unspecified)	-50.7
COc1ccccc1CC1CCCN(CC(=O)NC2CC2)C1 (stereo unspecified)	16.1
CN1CCC(N(C)C[C@H]2CC[C@@H](Cc3cccc(O)c3)O2)CC1	57.5
Cc1cc(C)cc(CNC(C)c2c(C)nn(C)c2C)c1 (stereo unspecified)	49.4
O=C(CN1C=Nc2ccccc2S1(=O)=O)NCCCc1ccccc1	-115

SMILES	INHIBITION [%]
COc1cccc(CN2C[C@@H]3COC[C@]3(COCc3ccccn3)C2)c1	61
Cn1ncc2c(N[C@H]3CCCC[C@@H]3O)nc(C(C)(C)C)nc21	-65.3
Cn1c(=O)c2c(n3ncnc13)NC(=O)CC2c1ccc(F)cc1 (stereo unspecified)	-53.6
CC(=O)NCC(=O)N1Cc2nccn2CC(COc2cccnc2)C1 (stereo unspecified)	-98.1
CC(C)(CO)NCc1nn(Cc2ccccc2)nc1-c1ccccc1	14.1
O=C(NC1CCCN(CCCc2ccccc2)C1)c1ccncc1 (stereo unspecified)	-29.1
COCC(=O)NC(C)c1sc(-c2ccccc2F)nc1C (stereo unspecified)	-22.6
CC(C)c1ncc2c(n1)CN(CC(=O)Nc1ccc(Cl)cn1)CC2	-65.1
CCc1cnc(N)nc1NCCc1ccc(OC)cc1OC	-6.25
CC(O)CN1CCC(CNCc2cccc(C(=O)N(C)C)c2)CC1 (stereo unspecified)	-81.9
CN(Cc1cccnc1)C(CO)c1cccc(Br)c1 (stereo unspecified)	-135
Cc1cc(C(=O)N2CC[C@@]3(O)CCN(S(C)(=O)=O)C[C@H]3C2)c(C)n1C	-156
CN(CC1CCCO1)c1nc(-c2cccnc2)nc2c1CCNCC2 (stereo unspecified)	-40
CCN(CC)Cc1ccc(C(=O)NC2CCc3cc(Br)ccc32)o1 (stereo unspecified)	47.7
COCCN1CCN(CC2CCCCO2)CC1 (stereo unspecified)	-67.3
CN(C)CCN1C(=O)CCC12CCCN(C(=O)CC1CC1)CC2 (stereo unspecified)	-26.4
Cc1cccc(C)c1NC(=O)c1cccc(CN2CCCC2C)c1 (stereo unspecified)	49.8
CN(C)CC1(O)CCN(S(=O)(=O)c2ccc(F)c(F)c2)C1 (stereo unspecified)	20.7
O=C(NC1CC(F)(F)C1)[C@]12COC[C@H]1CN(Cc1ccccc1)C2	-96
CC(O)CN1CCC(CNCc2ccccc2OC(F)(F)F)CC1 (stereo unspecified)	67.7
CCS(=O)(=O)N1CCC(NC(=O)c2cc3ccccc3cc2O)CC1	6.29
NCC1Cc2cc(-c3cncc(C(=O)N4CCOCC4)n3)cc(Cl)c2O1 (stereo unspecified)	-15.2

SMILES	INHIBITION [%]
COc1ccccc1OC1CN(C(=O)C(c2ccc(F)cc2)N(C)C)C1 (stereo unspecified)	3.3
Cn1ccnc1CN1CCCCC1c1nc(-c2ccccc2)no1 (stereo unspecified)	-149
COc1cccc(OCCc2nc3c(cc2C(N)=O)CCC3)c1	-58.5
CN(C)C(=O)CN1CCC2(COCc3cnc(-c4ccccc4)nc32)C1 (stereo unspecified)	-24.6
Cc1ccc(CN2CC3(CCN(C(=O)c4cscn4)C3)C2)o1	-13.6
c1ccc(-c2nc(CN3CCCCC3Cn3cncn3)co2)cc1 (stereo unspecified)	-87.1
O=c1occ(CN2CCCCCC2)c(O)c1CN1CCOCC1	-36
COc1cc(CCC(=O)NCC2CCCN2C)ccc1OCC(F)(F)F (stereo unspecified)	43.4
COCCC(=O)N1CC2(CCN(Cc3ccccc3Cl)CC2)C1	0.294
COCCN1CCCC(c2nccnc2-c2cccc(Cl)c2)C1 (stereo unspecified)	62.9
CN(Cc1ccoc1)C(=O)C1(Oc2ccc(Cl)cc2)CCNCC1	66.9
CCc1cc(N2CCC3(CCCNC3=O)C2)nc(N2CCOCC2)n1 (stereo unspecified)	-56.1
CCCNCc1cn(Cc2ccccc2)nc1-c1cccnc1	60
CCOC(=O)CNC(=O)NCc1cccn1Cc1ccccc1F	-158
COc1ncc(NCc2ccc(Cl)c(Cl)c2)cc1C(N)=O	-14
CCNC(=O)N(C)C1CCN(Cc2ncc(C)c(OC)c2C)CC1	69
N#Cc1ccc(NCCCN2C(=O)COc3ccccc32)nc1	-30.6
CCN1CCN(C(=O)CCc2c(C)noc2Cl)CC1	1.06
CC(C)Oc1ccc(C(=O)N2CCCCC2Cn2cccn2)cn1 (stereo unspecified)	64.8
O=C(N1CCCC1)N1CCC[C@]2(C[C@@H](Oc3ncccc3F)CO2)C1	-39
CCc1cc(=O)n(CC(=O)N2CCC(C)CC2)c(-c2ccccc2)n1	-53.5
Cc1cc(F)ccc1CN1CCCC(O)(CN2CCCC2)C1 (stereo unspecified)	66.7

SMILES	INHIBITION [%]
COCC(c1cccc(C(F)(F)F)c1)N(C)C(=O)c1cccnc1 (stereo unspecified)	66.9
CC(C)n1cc(C(=O)NCCN(C)C)c2n[nH]c(=O)c-2c1	-36.6
CN(Cc1cnc2ccccc2c1)C(=O)C(c1ccccc1F)N(C)C (stereo unspecified)	64.4
Cc1ccc(CN2Cc3nccn3CC(CN(C)C)C2)s1 (stereo unspecified)	-47.7
N#CCCN(C(=O)CN1CCCC1c1ccsc1)c1ccccc1F (stereo unspecified)	69.7
COc1ccc([C@@H]2CN(Cc3cccnc3N)C[C@H]2NC(C)=O)cc1	-59.7
CN(C)CCN1C[C@@H]2CN(c3ccccc3)C[C@@H]2C1=O	-41.2
CCCc1noc(CN2CCOCC2C)n1 (stereo unspecified)	-47.4
Cc1nc(C2CCCNC2)cc(N(C)CCc2cn[nH]c2)n1 (stereo unspecified)	-151
Cn1ccnc1C(NCc1ccc(Br)cc1)c1ccccc1 (stereo unspecified)	52.2
Cc1cc(-c2nccs2)nc(C2CCN(Cc3cccs3)CC2)n1	16.1
Cc1nc(N2CCCC2)nc2c1CN(C(=O)N(C)C)CC2	-67.8
CCCN1CCc2c(C(=O)N(C)Cc3ccccn3)nn(C)c2C1	-23.7
COCC(=O)Nc1ccc(C)cc1-c1nc(C2CC2)no1	-92.7
O=C(Nc1cnn(Cc2ccc(F)cc2Cl)c1)C1CC1	-0.313
CC(Cn1cccn1)NCc1nc(-c2cccnc2)no1 (stereo unspecified)	-56
CCOc1ccnc(N2CCCN(c3nc(C4CC4)ns3)CC2)n1	52.1
Cc1ccc(CN2CCS(=O)(=O)C(C)(C)C2)cc1C	-98.2
